Test results: PubChem BioAssay (EPA / NIEHS)
Results filed as inconclusive are left out. Some compounds were tested as several samples or in several runs, with calls that do not always agree. Calls of active or inactive are those of the source. Rule for the calls, unless noted: active = hit-call score of the fitted dose curve at least 0.9, where 1 is the maximum; inactive = score below 0.9.

How the values were obtained:
[1] = CCTE_Shafer_MEA_dev_firing_rate_mean: CCTE's Neural Network Formation Assay for Mean Firing Rate, Shafer Lab (AID 2284031);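 for AC50: curve fitted for loss of firing so AC50 reflects decreased mean firing rate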
How it was run: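 Read-out: spike count/recording length, averaged over active electrodes, then AUC across days 5, 7, 9, 12. Rat cortical cultures on MEA; continuous 12-day exposure, media and treatment renewed DIV 5, 9; DMSO baseline.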

[2] = CCTE_Shafer_MEA_dev_per_burst_spike_percent: CCTE's Neural Network Formation Assay for Percent of Spikes in a Burst, Shafer Lab (AID 2284032);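 for AC50: fitted as a decrease in burst spike percentage below DMSO baseline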
How it was run: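 Value is trapezoidal AUC over recordings on days 5, 7, 9 and 12 of the well-mean fraction of spikes falling in single-electrode bursts; rat cortical cultures exposed continuously from plating, treatment renewed DIV 5 and 9, fitted downward against DMSO.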

[3] = CCTE_Shafer_MEA_dev_active_electrodes_number: CCTE's Neural Network Formation Assay for Number of Active Electrodes, Shafer Lab (AID 2284040; active = hit-call score of the fitted dose curve at least 0.9, where 1 is the maximum;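 for AC50: potency for loss of active electrodes versus DMSO so lower counts are hits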)
How it was run: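 Developing rat cortical networks on MEAs, exposed DIV 0–12. Value is the AUC of active-electrode counts (≥5 spikes/min) from days 5, 7, 9, 12, relative to DMSO.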

[4] = CCTE_Shafer_MEA_dev_burst_rate: CCTE's Neural Network Formation Assay for Burst Rate, Shafer Lab (AID 2284042);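 for AC50: potency for loss of burst rate below DMSO control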
How it was run: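 Rat primary cortical cultures on PEI/laminin MEA; compound from plating, re-dosed at DIV 5, 9 media change. Single-electrode bursts/recording length, well mean of active electrodes; AUC over DIV 5–12 recordings; loss-of-signal vs DMSO.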

[5] = CCTE_Shafer_MEA_dev_bursting_electrodes_number: CCTE's Neural Network Formation Assay for Number of Bursting Electrodes, Shafer Lab (AID 2284043; active = hit-call score of the fitted dose curve at least 0.9, where 1 is the maximum;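 for AC50: potency is for loss of bursting electrodes relative to DMSO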)
How it was run: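 Counted: electrodes with burst rate ≥1 per 2 min in each well. Cells: primary rat cortex, 1.5 x 10^5/well, on 16-electrode MEA wells. Exposure: DIV 0–12, compound renewed DIV 5 and 9. Recording days 5, 7, 9, 12; AUC vs DMSO baseline.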

[6] = CCTE_Shafer_MEA_dev_per_burst_interspike_interval: CCTE's Neural Network Formation Assay for Burst Interspike Interval, Shafer Lab (AID 2284044);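 for AC50: potency for a decrease of within-burst interspike interval below DMSO level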
How it was run: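 Mean interspike interval within single-electrode bursts, averaged over bursting electrodes, from rat cortical cultures on MEA plates recorded on days 5, 7, 9 and 12. Continuous compound exposure from plating; trapezoidal AUC fitted downward relative to DMSO.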

[7] = CCTE_Shafer_MEA_dev_burst_duration_mean: CCTE's Neural Network Formation Assay for Mean Burst Duration, Shafer Lab (AID 2284045);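 for AC50: curve fitted for loss meaning shorter burst duration than DMSO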
How it was run: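 Network-formation assay in primary rat cortical neurons; treatment spans twelve days of development. Mean burst duration per well is integrated by trapezoidal AUC and fitted in the loss-of-signal direction against DMSO baseline.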

[8] = CCTE_Shafer_MEA_dev_interburst_interval_mean: CCTE's Neural Network Formation Assay for Mean Interburst Interval, Shafer Lab (AID 2284046);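 note: well-mean interburst interval of bursting electrodes as AUC over four recording days; curve fitted for decrease in interburst interval relative to DMSO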
How it was run: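 Rat cortical neurons, 1.5 x 10^5 cells/well, 48-well MEA; compound from day 0 through DIV 12, media and treatment renewed DIV 5/9. Recordings DIV 5, 7, 9, 12; well-mean interburst interval → trapezoidal AUC, loss direction vs DMSO.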

[9] = CCTE_Shafer_MEA_dev_inter_network_spike_interval_mean: CCTE's Neural Network Formation Assay for Mean Inter-network Spike Interval, Shafer Lab (AID 2284047);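 for AC50: potency for a decrease in mean inter-network spike interval below DMSO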
How it was run: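 Primary rat cortical neurons on PEI-coated 48-well MEAs (16 electrodes/well) were exposed from plating day 0 to DIV 12, with dosing renewed at DIV 5 and 9. Recordings at DIV 5, 7, 9, 12 were collapsed by trapezoidal AUC, loss-of-signal fit vs DMSO.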

[10] = CCTE_Shafer_MEA_dev_network_spike_number: CCTE's Neural Network Formation Assay for Number of Network Spikes, Shafer Lab (AID 2284048);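 note: synchronized bursts across electrodes counted on days 5 7 9 12 and integrated as AUC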;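 for AC50: fit as a loss of signal meaning fewer network spikes than DMSO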
How it was run: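 Extracellular recordings from 16-electrode wells track network formation in rat cortical cultures under continuous treatment from plating. The endpoint is network spike number, expressed as AUC across DIV 5–12 relative to DMSO vehicle.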

[11] = CCTE_Shafer_MEA_dev_spike_duration_mean: CCTE's Neural Network Formation Assay for Mean Spike Duration, Shafer Lab (AID 2284051);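 note: mean network spike duration pooled as area under curve over DIV 5 to 12 recordings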;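 for AC50: potency for a decrease in mean network spike duration versus DMSO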
How it was run: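 Rat cortical primary cultures, 48-well MEA (16 electrodes/well); compound from plating, renewed DIV 5, 9. Network spike duration (AxIS adaptive detector) recorded DIV 5/7/9/12, combined as trapezoidal AUC; loss direction vs DMSO.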

[12] = CCTE_Shafer_MEA_dev_network_spike_duration_std: CCTE's Neural Network Formation Assay for Standard Deviation of Network Spike Duration, Shafer Lab (AID 2284052);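 note: area under curve of spike duration SD across recording days 5 to 12; hits are decreases in network spike duration SD versus DMSO vehicle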
How it was run: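 Rat cortical cultures, 1.5 x 10^5 cells/well, exposed continuously from plating to DIV 12 with media/compound renewal at DIV 5, 9. Spontaneous activity recorded DIV 5/7/9/12, AxIS adaptive spike detector; AUC across days; negative direction vs DMSO.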

[13] = CCTE_Shafer_MEA_dev_per_network_spike_spike_number_mean: CCTE's Neural Network Formation Assay for Mean Number of Spikes in a Network Spike, Shafer Lab (AID 2284053)
How it was run: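 Rat cortical primary cultures on 48-well MEA; compound from day 0, re-dosed with full media change DIV 5, 9. Recorded DIV 5, 7, 9, 12; spikes in 0.05 s window at network-spike peak ÷ total network spikes; AUC; loss vs DMSO.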

[14] = CCTE_Shafer_MEA_dev_per_network_spike_spike_percent: CCTE's Neural Network Formation Assay for Percent of Spikes in a Network Spike, Shafer Lab (AID 2284054)
How it was run: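 Developing networks of rat cortical neurons are dosed at day 0 and recorded extracellularly four times up to day 12. The endpoint is the area under the curve of percent spikes in network spikes, fitted in the negative direction relative to DMSO.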

[15] = CCTE_Shafer_MEA_dev_LDH: CCTE's Lactate Dehydrogenase Assay for Cytotoxicity in the Neural Network Formation Assay, Shafer Lab (AID 2284068; active = hit-call score of the fitted dose curve at least 0.9, where 1 is the maximum;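 note: exposure for twelve days from plating with re-dosing on DIV 5 and 9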)
How it was run: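 Rat cortical primary neurons, MEA culture; dosing day 0–12, full medium plus compound exchange DIV 5, 9. Read-out: LDH enzyme activity, spectrophotometric. DMSO = negative control/baseline; signal loss → cytotoxicity.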

[16] = CCTE_Shafer_MEA_dev_mutual_information_norm: CCTE's Neural Network Formation Assay for Mutual Information Normalization, Shafer Lab (AID 2284091);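 for AC50: mutual information between electrodes summarised as area under curve across four recording days; potency is for a decrease in mutual information relative to DMSO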
How it was run: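 Exposure of primary rat cortical neurons began at plating and ran to DIV 12, with full media and treatment renewal after DIV 5 and 9 recordings. Mutual information AUC (DIV 5–12) was analysed for loss versus DMSO.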

[17] = CCTE_Shafer_MEA_dev_correlation_coefficient_mean: CCTE's Neural Network Formation Assay for Mean Correlation Coefficient, Shafer Lab (AID 2284093);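 for AC50: well mean pairwise spike train correlation integrated as AUC over recording days 5 to 12; potency fitted for loss of correlation relative to DMSO vehicle wells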
How it was run: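 Rat cortical cultures, 1.5 x 10^5 cells/well, dosed from day 0 for 12 days. Spontaneous spikes recorded DIV 5/7/9/12; electrode-pair correlation coefficients averaged, AUC taken. Fit in loss direction vs DMSO.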

[18] = UKN2_HCS_IMR90_neural_migration: University of Konstanz (UKN) Leist Lab Neural Crest Cell Migration Assay in human induced IMR90 Pluripotent Stem Cells (UKN2) (AID 2284204); conditions: actives raise or lower the signal
How it was run: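 Using a 96-well stopper format with PLO/laminin/fibronectin coating, neural crest cells from iPSC migrate in cytokine-supplemented N2-S medium; after 24 h, chemicals are applied for a further 24 h, then cells are imaged after dye staining.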

Measured: AC50

C[n+]1ccc(-c2cc[n+](C)cc2)cc1
inactive: [18]
active: [1] 2290 nM | [2] 1710 nM | [3] 1250 nM | [4] 2290 nM | [5] 1180 nM | [6] 2330 nM | [7] 2290 nM | [8] 1160 nM | [9] 760 nM | [10] 2310 nM | [11] 1150 nM | [12] 1420 nM | [13] 1440 nM | [14] 1810 nM | [15] 1710 nM | [16] 2290 nM | [17] 1630 nM

CCOP(=O)(OCC)SCSCC
active: [14] 90900 nM
inactive: all other assays above

CC1(C)C(C=C(Cl)Cl)C1C(=O)O[C@H](C#N)c1cccc(Oc2ccccc2)c1 (stereo partly specified)
active: [1] 711 nM | [2] 4590 nM | [3] 4440 nM | [4] 1950 nM | [5] 3600 nM | [6] 2890 nM | [7] 650 nM | [8] 8700 nM | [9] 1030 nM | [10] 7660 nM | [11] 2950 nM | [12] 3100 nM | [13] 2740 nM | [14] 7680 nM | [15] 5770 nM | [16] 2900 nM | [17] 4480 nM
inactive: [18]

C#CCN(C)[C@H](C)Cc1ccccc1
not listed: [5] | [18]
inactive: all other assays above

CP(=O)(O)CC[C@H](N)C(=O)O
not listed: [18]
inactive: all other assays above

C/C(=C/C=C/[C@@H](C)C(=O)O)[C@H]1CN[C@H](C(=O)O)[C@H]1CC(=O)O
inactive: [1] | [2] | [3] | [4] | [5] | [6] | [7] | [8] | [9] | [10] | [11] | [12] | [13] | [14] | [16] | [17] | [18]
active: [1] 68 nM | [2] 2060 nM | [3] 970 nM | [4] 131 nM | [5] 1280 nM | [6] 1330 nM | [7] 992 nM | [8] 32.2 nM | [9] 160 nM | [10] 21.8 nM | [11] 1130 nM | [12] 259 nM | [13] 1050 nM | [14] 2330 nM | [15] 6750 nM | [16] 50.7 nM | [17] 1560 nM

CCOP(=O)(Oc1cnc(C(C)(C)C)nc1)OC(C)C (stereo unspecified)
active: [3] 29200 nM | [15] 11400 nM
inactive: all other assays above

CC1(C)[C@@H](C=C(Cl)Cl)[C@@H]1C(=O)O[C@@H](C#N)c1ccc(F)c(Oc2ccccc2)c1
active: [1] 5760 nM | [2] 15000 nM | [3] 10200 nM | [5] 15000 nM | [11] 6210 nM | [13] 5820 nM | [14] 15000 nM | [16] 2390 nM | [17] 5160 nM
inactive: [4] | [6] | [7] | [8] | [9] | [10] | [12] | [15]
